Experiments:
Assay in all cases: log2 ratio of Biotin-Ahx-Ub-VS probe labelling (fragment/DMSO); higher = less target engagement (more negative = stronger competition), active = hit call of the paper (q ≤ 0.05, log2 ratio ≤ -1)
Conditions in all cases: compound concentration: 200 uM; treatment time: 3 h
USP19 = target: T1, USP19 (UniProt O94966)
T1 sequence (whole entry): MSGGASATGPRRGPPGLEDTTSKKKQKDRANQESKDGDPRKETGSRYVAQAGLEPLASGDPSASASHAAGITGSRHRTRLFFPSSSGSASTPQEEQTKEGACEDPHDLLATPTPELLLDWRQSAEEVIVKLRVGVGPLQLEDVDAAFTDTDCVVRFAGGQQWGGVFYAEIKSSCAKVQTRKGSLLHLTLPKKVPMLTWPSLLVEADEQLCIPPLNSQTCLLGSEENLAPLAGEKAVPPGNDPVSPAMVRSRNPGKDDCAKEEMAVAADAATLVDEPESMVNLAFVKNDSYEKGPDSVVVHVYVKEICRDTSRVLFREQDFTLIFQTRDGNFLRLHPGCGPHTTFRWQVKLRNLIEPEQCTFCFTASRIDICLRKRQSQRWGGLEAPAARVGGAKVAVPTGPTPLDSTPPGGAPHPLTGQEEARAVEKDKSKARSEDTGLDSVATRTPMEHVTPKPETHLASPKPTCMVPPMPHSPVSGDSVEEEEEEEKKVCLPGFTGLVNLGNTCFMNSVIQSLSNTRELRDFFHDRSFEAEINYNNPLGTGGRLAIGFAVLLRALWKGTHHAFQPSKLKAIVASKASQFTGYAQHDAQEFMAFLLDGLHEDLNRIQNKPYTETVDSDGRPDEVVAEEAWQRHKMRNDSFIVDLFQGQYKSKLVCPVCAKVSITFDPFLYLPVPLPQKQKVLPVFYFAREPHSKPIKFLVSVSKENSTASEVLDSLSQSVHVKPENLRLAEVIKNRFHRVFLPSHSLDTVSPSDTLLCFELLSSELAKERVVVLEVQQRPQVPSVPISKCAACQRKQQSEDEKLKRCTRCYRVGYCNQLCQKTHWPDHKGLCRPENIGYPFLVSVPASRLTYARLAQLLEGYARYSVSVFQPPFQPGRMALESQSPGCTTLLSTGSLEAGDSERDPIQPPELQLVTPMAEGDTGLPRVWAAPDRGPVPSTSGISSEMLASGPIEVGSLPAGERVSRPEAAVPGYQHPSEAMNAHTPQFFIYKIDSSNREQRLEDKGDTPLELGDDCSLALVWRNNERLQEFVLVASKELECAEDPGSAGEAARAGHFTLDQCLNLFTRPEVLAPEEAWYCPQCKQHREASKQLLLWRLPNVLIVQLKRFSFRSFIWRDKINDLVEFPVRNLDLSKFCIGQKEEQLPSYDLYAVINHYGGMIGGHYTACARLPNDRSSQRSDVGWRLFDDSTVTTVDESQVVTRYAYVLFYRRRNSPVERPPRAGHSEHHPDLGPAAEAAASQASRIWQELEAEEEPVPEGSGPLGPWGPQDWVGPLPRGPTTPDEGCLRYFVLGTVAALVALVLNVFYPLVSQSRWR
Outline: (§1)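 Each value is an average log2 ratio of fragment to vehicle, tested by unpaired t-test. The underlying Spectronaut label-free quantities were global-median-normalised, and only proteins with ≥2 unique peptides were included. Triplicate HEK293T lysate samples (495 µg) were exposed to fragment at 200 µM or vehicle for 3 h, then to Biotin-Ahx-Ub-VS at 0.5 µM final for 1 h, before NeutrAvidin enrichment of labelled DUBs, LysC and trypsin digestion, and diaPASEF LC-MS/MS.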

USP22 = target: T2, USP22 (UniProt Q9UPT9)
T2 sequence (whole entry): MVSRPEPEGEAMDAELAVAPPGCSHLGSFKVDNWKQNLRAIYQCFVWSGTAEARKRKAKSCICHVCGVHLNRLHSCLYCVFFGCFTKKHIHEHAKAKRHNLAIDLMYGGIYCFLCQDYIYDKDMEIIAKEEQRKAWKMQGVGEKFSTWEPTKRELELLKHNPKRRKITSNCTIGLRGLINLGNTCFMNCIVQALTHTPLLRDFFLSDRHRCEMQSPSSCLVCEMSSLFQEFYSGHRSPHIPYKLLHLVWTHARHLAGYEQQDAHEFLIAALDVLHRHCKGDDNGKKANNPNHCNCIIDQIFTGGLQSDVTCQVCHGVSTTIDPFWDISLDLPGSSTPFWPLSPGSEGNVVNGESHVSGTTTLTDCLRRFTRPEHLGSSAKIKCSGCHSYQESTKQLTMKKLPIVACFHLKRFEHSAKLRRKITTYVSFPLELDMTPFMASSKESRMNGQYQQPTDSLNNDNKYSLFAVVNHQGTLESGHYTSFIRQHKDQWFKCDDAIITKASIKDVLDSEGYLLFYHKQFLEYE
Outline: as §1

USP24 = USP24 (UniProt Q9UPU5)
USP24, sequence (Q9UPU5 whole entry): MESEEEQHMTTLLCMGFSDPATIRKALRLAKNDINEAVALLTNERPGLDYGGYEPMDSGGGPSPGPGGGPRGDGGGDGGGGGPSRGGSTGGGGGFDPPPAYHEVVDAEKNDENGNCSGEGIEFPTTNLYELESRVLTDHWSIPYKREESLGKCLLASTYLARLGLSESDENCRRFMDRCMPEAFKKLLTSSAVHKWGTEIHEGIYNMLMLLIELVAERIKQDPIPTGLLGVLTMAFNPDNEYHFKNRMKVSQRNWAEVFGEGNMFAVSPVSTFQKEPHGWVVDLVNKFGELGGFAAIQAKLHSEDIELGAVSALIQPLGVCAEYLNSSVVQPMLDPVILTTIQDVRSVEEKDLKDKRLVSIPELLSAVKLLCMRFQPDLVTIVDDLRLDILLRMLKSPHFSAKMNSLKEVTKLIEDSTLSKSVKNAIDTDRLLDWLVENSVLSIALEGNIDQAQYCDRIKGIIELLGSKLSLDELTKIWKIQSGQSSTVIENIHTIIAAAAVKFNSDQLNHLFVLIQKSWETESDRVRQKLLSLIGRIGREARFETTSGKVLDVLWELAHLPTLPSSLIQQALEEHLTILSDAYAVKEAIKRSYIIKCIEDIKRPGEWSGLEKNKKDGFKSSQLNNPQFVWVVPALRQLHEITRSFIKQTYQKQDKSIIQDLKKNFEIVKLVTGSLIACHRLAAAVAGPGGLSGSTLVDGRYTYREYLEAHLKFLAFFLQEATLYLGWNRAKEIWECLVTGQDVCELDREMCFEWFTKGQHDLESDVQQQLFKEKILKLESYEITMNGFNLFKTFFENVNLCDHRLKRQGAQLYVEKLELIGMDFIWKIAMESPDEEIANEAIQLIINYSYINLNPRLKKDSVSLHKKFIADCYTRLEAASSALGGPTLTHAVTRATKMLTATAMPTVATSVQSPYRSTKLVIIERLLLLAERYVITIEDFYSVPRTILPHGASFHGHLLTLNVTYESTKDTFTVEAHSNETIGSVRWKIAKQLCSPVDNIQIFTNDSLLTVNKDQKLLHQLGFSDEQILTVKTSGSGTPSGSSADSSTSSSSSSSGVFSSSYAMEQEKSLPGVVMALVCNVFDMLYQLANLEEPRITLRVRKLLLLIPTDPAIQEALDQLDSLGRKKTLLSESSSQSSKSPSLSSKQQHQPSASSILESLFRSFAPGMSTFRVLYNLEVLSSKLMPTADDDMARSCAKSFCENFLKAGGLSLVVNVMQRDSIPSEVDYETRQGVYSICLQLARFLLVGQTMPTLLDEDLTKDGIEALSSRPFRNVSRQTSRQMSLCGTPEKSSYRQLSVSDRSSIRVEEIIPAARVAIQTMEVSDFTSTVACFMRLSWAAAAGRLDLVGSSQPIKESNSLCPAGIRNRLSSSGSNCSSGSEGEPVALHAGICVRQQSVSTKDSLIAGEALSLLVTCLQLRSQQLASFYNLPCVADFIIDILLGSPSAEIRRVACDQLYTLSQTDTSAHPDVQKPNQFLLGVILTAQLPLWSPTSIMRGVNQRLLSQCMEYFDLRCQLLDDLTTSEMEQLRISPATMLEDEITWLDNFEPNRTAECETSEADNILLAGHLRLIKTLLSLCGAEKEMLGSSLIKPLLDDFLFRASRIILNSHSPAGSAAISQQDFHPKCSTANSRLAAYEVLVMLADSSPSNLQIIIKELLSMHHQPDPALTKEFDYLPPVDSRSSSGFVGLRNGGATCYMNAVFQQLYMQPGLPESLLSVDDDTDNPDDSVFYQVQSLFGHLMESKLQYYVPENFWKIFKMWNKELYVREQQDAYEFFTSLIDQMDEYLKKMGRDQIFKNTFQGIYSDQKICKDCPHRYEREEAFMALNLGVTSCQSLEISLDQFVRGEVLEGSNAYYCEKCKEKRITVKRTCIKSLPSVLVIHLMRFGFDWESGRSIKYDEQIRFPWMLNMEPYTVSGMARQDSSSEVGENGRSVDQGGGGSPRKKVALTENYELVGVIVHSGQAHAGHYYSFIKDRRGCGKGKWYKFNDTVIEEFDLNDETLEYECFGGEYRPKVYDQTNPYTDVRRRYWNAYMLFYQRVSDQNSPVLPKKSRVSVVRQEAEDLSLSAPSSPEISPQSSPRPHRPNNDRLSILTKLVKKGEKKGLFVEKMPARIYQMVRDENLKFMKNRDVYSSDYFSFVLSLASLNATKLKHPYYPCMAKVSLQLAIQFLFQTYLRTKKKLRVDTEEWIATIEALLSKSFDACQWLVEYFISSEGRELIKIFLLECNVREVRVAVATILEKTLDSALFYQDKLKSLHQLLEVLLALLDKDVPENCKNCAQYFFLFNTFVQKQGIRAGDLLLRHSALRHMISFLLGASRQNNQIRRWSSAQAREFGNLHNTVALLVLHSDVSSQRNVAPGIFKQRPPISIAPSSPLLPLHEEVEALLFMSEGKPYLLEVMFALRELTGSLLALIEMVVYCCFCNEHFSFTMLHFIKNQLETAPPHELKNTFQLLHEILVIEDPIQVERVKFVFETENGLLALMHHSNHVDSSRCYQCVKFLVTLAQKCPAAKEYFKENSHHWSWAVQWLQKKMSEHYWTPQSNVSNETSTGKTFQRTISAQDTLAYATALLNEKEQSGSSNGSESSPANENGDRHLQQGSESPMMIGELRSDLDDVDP
Outline: as §1

USP25 = target: T3, USP25 (UniProt Q9UHP3)
T3 sequence (whole entry): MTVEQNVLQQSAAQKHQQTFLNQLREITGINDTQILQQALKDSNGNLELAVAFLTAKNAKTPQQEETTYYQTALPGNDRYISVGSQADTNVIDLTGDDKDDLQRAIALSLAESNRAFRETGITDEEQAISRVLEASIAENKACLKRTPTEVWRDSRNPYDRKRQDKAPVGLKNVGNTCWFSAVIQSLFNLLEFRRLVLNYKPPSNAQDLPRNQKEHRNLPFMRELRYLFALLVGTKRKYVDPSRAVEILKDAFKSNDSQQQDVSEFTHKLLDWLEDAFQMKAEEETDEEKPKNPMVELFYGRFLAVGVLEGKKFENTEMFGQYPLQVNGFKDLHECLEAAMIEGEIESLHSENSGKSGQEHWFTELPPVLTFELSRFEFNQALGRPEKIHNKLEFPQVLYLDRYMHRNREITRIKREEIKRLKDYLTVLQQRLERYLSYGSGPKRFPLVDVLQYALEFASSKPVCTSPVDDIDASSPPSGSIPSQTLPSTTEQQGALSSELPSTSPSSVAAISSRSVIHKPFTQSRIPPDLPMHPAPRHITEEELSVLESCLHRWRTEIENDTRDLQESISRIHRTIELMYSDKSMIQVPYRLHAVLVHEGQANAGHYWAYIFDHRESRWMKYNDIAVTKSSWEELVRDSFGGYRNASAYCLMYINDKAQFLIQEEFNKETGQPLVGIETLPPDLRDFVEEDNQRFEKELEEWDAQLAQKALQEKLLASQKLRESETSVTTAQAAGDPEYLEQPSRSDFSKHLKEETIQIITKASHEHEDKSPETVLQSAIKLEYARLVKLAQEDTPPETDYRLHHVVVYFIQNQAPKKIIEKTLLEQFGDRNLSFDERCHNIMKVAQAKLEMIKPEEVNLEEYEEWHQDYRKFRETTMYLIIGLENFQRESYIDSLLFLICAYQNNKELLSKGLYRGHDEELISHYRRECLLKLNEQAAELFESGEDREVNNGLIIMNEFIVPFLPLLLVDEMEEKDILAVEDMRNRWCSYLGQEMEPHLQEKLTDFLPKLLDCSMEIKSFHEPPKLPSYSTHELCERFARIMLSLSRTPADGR
Outline: as §1

USP28 = target: T4, USP28 (UniProt Q96RU2)
T4 sequence (whole entry): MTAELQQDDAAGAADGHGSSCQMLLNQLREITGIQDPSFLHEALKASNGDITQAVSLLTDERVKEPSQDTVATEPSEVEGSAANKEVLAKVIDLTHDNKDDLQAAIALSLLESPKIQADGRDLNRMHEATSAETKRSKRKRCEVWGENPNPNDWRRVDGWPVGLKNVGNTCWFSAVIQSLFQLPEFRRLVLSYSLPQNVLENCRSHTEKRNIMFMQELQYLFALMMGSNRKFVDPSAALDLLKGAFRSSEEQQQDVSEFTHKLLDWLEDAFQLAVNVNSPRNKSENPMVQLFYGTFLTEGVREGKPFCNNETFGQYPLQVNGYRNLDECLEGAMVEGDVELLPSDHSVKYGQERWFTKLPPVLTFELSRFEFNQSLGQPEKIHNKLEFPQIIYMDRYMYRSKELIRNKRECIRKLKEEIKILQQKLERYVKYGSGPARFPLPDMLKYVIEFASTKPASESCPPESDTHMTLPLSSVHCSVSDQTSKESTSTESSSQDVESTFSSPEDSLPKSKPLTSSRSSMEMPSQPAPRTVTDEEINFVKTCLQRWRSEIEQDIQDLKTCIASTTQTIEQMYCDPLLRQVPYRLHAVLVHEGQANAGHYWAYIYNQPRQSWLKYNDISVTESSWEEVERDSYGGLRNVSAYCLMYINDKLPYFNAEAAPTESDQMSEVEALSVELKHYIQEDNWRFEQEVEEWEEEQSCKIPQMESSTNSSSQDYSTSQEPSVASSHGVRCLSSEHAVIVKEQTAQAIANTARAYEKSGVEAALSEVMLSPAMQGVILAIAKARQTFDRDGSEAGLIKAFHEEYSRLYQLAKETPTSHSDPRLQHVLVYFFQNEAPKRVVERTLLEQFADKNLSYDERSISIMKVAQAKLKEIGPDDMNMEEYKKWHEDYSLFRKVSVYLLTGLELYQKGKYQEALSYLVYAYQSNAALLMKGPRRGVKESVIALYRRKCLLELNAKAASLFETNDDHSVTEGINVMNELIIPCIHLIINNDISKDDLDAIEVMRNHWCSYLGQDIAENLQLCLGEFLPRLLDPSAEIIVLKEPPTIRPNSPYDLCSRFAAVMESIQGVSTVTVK
Outline: as §1

Measured: log2 ratio of Biotin-Ahx-Ub-VS probe labelling

Cc1nc(CN2CCCN(C(=O)CCl)CC2)no1.Cl
inactive: USP19 0.0547 | USP22 0.125 | USP24 0.252 | USP25 0.233 | USP28 -0.00501

From the supplement of paper PMC11732987, “Enantioselective OTUD7B fragment discovery through chemoproteomics screening and high-throughput optimisation” (Communications Chemistry, 2025)
